High-throughput results (PubChem)
This excerpt belongs to a sample that is enriched for hits.
DT40 TDP1 CPT: qHTS for Inhibitors of human tyrosyl-DNA phosphodiesterase 1 (TDP1): qHTS in cells in presence of CPT; chicken DT40 Tdp1-/-;hTDP1 cells + 20 nM CPT, ATP luminescence, 48 h; Potency, µM (top dose mostly 46.2 µM), without a hit: top-dose activity change, negative = growth inhibition, most hits filed as inhibitors; hit rate 12% among 420,000; note: potency is the fitted concentration of half-maximal effect; nearly all actives have a fitted effect of over 55% in size
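Chicken DT40 Tdp1-/- cells stably complemented with human TDP1 were seeded at 400 cells/well in medium containing 20 nM camptothecin, exposed to pin-transferred compounds, and grown at 37 °C for at least 48 hr. Viability was read as ATP luminescence.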
HT1080NT lethal: qHTS for induction of synthetic lethality in tumor cells producing 2HG: qHTS for the HT-1080-NT fibrosarcoma cell line; HT-1080-NT fibrosarcoma viability, CellTiter-Glo ATP luminescence, 48 h; Potency, µM (top dose mostly 46.1 µM), inactives show top-dose activity, negative = less viability, most hits filed as cytotoxic; hit rate 1.6% among 360,000;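 note: NT is the 2HG producing partner of a matched IDH1 knockdown line; potency is the fitted concentration of half-maximal effect; 0% = DMSO-treated cells and -100% = media-only wells without cells; nearly all actives have a fitted effect of over 55% in size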
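Read-out is CellTiter-Glo luminescence after 10 minutes at room temperature, following 48 hours' compound treatment of HT-1080-NT cells (750 cells/well, RPMI, 5% FBS, 37 degrees C).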
IL-1B inflam inh: qHTS for Inhibitors of Inflammasome Signaling: IL-1-beta AlphaLISA Primary Screen; THP-1 LPS/ATP IL-1B secretion, AlphaLISA, 16 h; hits give low values; activity change, % at 57.5 µM; hit rate 4.7% among 360,000; in the data active = activity change below about -50%; inconclusive = mostly about -30% to -49%
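THP-1 cells pretreated 1 hr with compounds (up to 57.5 uM final), then stimulated with LPS (250 ng/mL final) plus ATP (1.25 mM final); secreted IL-1B measured by AlphaLISA after 16 hr, decreased signal indicating inhibition.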
DT40 TDP1 no CPT: qHTS for Inhibitors of human tyrosyl-DNA phosphodiesterase 1 (TDP1): qHTS in cells in absence of CPT; Potency, µM (titrated, usually from 46.2 µM), without a hit: top-dose activity change, negative = growth inhibition, hits mostly inhibitors; hit rate 15% among 420,000; AID 686978, 2013; DT40 Tdp1-/- hTDP1 cells, no CPT, ATP luminescence, 48 h; note: potency is the fitted concentration of half-maximal effect; nearly all actives have a fitted effect of over 55% in size
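Readout: luminescence from CellTiter-Glo after 30 min in the dark at RT. Cells: DT40 Tdp1-/- with stable hTDP1, 400/well. Exposure: compounds alone, ≥48 hr, 37 °C.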
HT1080 IDH1KD tx: qHTS for induction of synthetic lethality in tumor cells producing 2HG: qHTS for the HT-1080-IDH1KD cell line; HT-1080 IDH1 knockdown viability, ATP luminescence, 48 h; Potency, µM (series often up to 46.1 µM), inactives show top-dose activity, negative = toxicity, usual class: cytotoxic; hit rate 2% among 360,000;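 note: potency is the fitted concentration of half-maximal effect; 0% = DMSO wells and -100% = cell-free medium wells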
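CellTiter-Glo luminescence after 48 h compound exposure at 37 degrees C of IDH1-knockdown HT-1080 cells in 5% FBS RPMI. %Activity scaled between DMSO wells and cell-free media wells, with curves fitted and assigned curve classes.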
12-LOX inh: Primary qHTS assay for inhibitors of human arachidonate 12S-lipoxygenase (ALOX12): Round 2; hit rate 1.1% among 580,000; Potency, µM (doses to about 108 µM), inactives show at the highest dose activity change, negative = inhibition, usual class: inhibitors; Polyunsaturated fatty acid lipoxygenase ALOX12 (Homo sapiens), P18054; purified 12hLO, xylenol orange hydroperoxide absorbance; note: potency is the fitted concentration of half-maximal effect
Target sequence (P18054 whole entry, looked up): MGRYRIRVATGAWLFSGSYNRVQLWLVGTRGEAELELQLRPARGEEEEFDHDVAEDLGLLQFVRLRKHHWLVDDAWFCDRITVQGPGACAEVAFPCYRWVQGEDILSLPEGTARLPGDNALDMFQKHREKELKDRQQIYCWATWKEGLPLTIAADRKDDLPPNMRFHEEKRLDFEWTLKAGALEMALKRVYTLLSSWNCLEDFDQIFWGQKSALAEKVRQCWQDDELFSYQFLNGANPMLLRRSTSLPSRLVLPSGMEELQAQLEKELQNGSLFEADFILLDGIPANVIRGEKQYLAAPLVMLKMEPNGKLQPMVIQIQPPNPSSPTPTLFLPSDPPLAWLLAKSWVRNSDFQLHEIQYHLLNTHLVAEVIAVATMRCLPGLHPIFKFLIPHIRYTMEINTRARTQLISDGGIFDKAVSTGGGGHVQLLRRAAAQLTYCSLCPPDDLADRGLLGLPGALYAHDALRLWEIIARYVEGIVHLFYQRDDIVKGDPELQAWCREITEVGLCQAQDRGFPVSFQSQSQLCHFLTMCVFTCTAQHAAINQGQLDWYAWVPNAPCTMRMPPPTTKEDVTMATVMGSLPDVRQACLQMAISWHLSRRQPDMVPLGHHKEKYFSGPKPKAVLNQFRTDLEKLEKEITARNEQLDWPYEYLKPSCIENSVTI
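Purified human 12hLO at 150 nM in 25 mM Hepes, 0.01% Triton X-100, pH 7.0, preincubated 15 min at room temperature with compound. Reaction started with 40 uM arachidonic acid, 30 min at room temperature. Hydroperoxide measured by Fe-xylenol orange, 573/405 nm absorbance ratio.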
The depositor's hits bear a star; i = inactive; ? = inconclusive; · = no result given; [ ] = dose if it differs, or a comment. Unless noted, calls come from the whole dose curve; as a rule, active = well fitted curve in the direction sought with a large enough effect; inconclusive = small, poorly fitted or top-dose-only effect, or another doubt; inactive = no such curve, though single readings can be large; an effect the other way counts as inactive or inconclusive. Unless noted, % is set by controls: 0 for no effect and ±100 for the full control effect.

SMILES	DT40 TDP1 CPT	HT1080NT lethal	IL-1B inflam inh	DT40 TDP1 no CPT	HT1080 IDH1KD tx	12-LOX inh
CCN(CC)c1ccc(NC(=O)CCCN2C(=O)C(c3ccccc3)Oc3cccnc32)c(C)c1 (stereo unspecified)	18µM*	·	·	10µM*	·	-14%
CN1CCC(NCC2(COc3cccnc3)C[C@@H](O)[C@@H](O)C2)CC1 (stereo partly specified)	·	·	·	·	·	-3%[176 µM]
COc1cc(/C=N/Nc2nc(N3CCCC3)nc(N3CCCC3)n2)ccc1OCc1ccccc1F	16µM*	12%	-13	21µM*	8%	0%
CC(=O)N1CCc2cc(NC(C)C(=O)Nc3ccc(SC(F)F)cc3)ccc21 (stereo unspecified)	·	·	·	·	·	1%
CC(C)(C)c1cc(CN2CCN(CCO)CC2)cc(C(C)(C)C)c1O	13µM*	1%	-1	21µM*	?	?
O=C(c1ccn[nH]1)N1CCN(Cc2cn3ccccc3n2)CC(O)C1 (stereo unspecified)	·	·	·	·	·	42%
COc1cccc(C(C(=O)NCc2ccccc2)N2CCN(c3cccc(C)c3C)CC2)c1OC (stereo unspecified)	18µM*	?	?	18µM*	?	3%
CN1c2ccccc2N(C)C1(C)c1cccc2ccccc12	5.8µM*	0%	40	3.3µM*	-3%	35µM*
COc1ccccc1-c1cc(COc2ccc(Cl)cc2Br)on1	·	·	·	·	·	25%
Cc1ccc(-c2ccc(CN3C(C(C)C)C(=O)N(Cc4cn(Cc5ccco5)nn4)CCS3(=O)=O)cc2)cc1 (stereo unspecified)	18µM*	?	-10	18µM*	?	45µM*
Cn1nc(C(=O)Nc2ccc(F)cc2)c2ccccc2c1=O	·	·	·	·	·	10%
CC(=O)NC(C)(c1ccccc1)c1nc(-c2ccncc2)cs1 (stereo unspecified)	-8%	19%	3	-20%	5%	-12%
COc1ccccc1NC(=O)CCc1nc2sc3c(c2c(=O)[nH]1)CCCC3	12µM*	-27%	23	2.9µM*	-19%	?
Cc1ccc(NC(=O)Cn2c(=O)n(CC(=O)NCCc3ccccc3)c(=O)c3ccccc32)cc1C	?	·	·	3.3µM*	·	?
C#CCNC(=O)c1csc([C@@H]2O[C@H](CO)[C@@H](O)[C@H]2O)n1	16µM*	9%	13	?	?	-2%
CN(/N=C/c1cc(Br)cc(Br)c1O)c1ccccc1	2%	1%	7	3%	-6%	-19%
O=C(NCC1CCCN1S(=O)(=O)c1cccs1)C(=O)Nc1ccc(F)cc1 (stereo unspecified)	-50%	13%	-17	?	12%	-10%
Cc1ccc(CN2CCN(Cc3cc(=O)c4ccccc4[nH]3)CC2CCO)o1 (stereo unspecified)	0%	9%	-3	17%	8%	1%
CC(=O)CCc1ccc(OCC(O)CNCCOc2ccc(C)cc2)cc1 (stereo unspecified)	0%	-1%	?	0%	-14%	-15%
CCOC(=O)C1CCC(CN(Cc2ccc(Cl)cc2)S(=O)(=O)c2ccc(Br)cc2)CC1 (stereo unspecified)	?	·	·	?	·	-30%
O=C(/C=C/c1cccc(Cl)c1)c1cccc(O)c1	·	·	·	·	·	11%
Cc1ccc(C(=O)NC(=S)N2CCN(C(=O)OC(C)(C)C)CC2)cc1Br	18µM*	8%	0	13µM*	0%	-19%
CCc1ccc(NC(=O)CSc2nc(-c3cccc(OC)c3)nc3c2Cc2c(CO)cnc(C)c2O3)cc1	6.5µM*	·	·	7.3µM*	·	-4%
COc1cccc(Nc2nc3ccc(OC)cc3s2)c1	-24%	-3%	-172*	?	-19%	-12%
COc1cccc(CN(C)Cc2c(O)ccc3ccccc23)c1	?	-1%	?	-18%	-3%	10µM*
SMILES	DT40 TDP1 CPT	HT1080NT lethal	IL-1B inflam inh	DT40 TDP1 no CPT	HT1080 IDH1KD tx	12-LOX inh
O=C(/C=C/c1ccccc1)c1ccccn1	23µM*	?	-12	16µM*	?	0%
Cc1onc(-c2c(F)cccc2Cl)c1C(=O)c1ccccc1	1%	2%	·	?	9%	170%
CCCCCSc1nc2c(c(=O)[nH]c(=O)n2C)n1CCOC	·	·	·	·	·	-52%
COc1ccc(-c2c(C(=O)c3ccccc3)[nH]c(N)c2C(=O)NCCc2c[nH]c3ccccc23)cc1	·	·	·	·	·	-1%
COc1ccc2cc(C)c3nnc(SCC(=O)Nc4nc(-c5ccccc5)cs4)n3c2c1	?	-10%	35	4.6µM*	-5%	0%
N#CCSc1nnc(Cc2cccc3ccccc23)n1C1CCCCC1	-25%	-10%	-65*	-20%	-13%	-1%
CCC(C)NC(=O)CSc1ccc(S(=O)(=O)N2CCN(Cc3ccccc3)CC2)cn1 (stereo unspecified)	?	-7%	0	29µM*	0%	-10%
Cc1cc(C(O)c2ncc(-c3ccccc3)[nH]2)ccc1F (stereo unspecified)	16µM*	-6%	23	?	-5%	·
Cc1cc(NC(=O)/C=C/c2cccc(F)c2)n(-c2nc3ccccc3[nH]2)n1	23µM*	-8%	0	12µM*	-17%	-21%
COc1ccc(-c2noc(-c3nc(-c4cc(OC)c(OC)c(OC)c4)no3)n2)cc1	·	·	·	·	·	9%
COc1ccc(-c2c(NC(=O)c3ccc([N+](=O)[O-])cc3)oc3ccccc3c2=O)cc1	·	·	·	·	·	-22%
N[C@@H]1CC[C@@H]1NC(=O)c1ccccc1OC(F)(F)C(F)F	·	·	·	·	·	30%
C[C@H]1CN([C@@H](C)CO)C(=O)CCCn2nncc2CO[C@H]1CN(C)C(=O)NC1CCCCC1	-11%	11%	25	1%	10%	4%
CCOc1ccc(C(=O)N[C@@H]2CN(C)C[C@H]2CN(C)C)cc1	·	·	·	·	·	91%
Cc1oc2cc(OCC(=O)Nc3ccccc3F)ccc2c(=O)c1Oc1ccccc1	·	·	·	·	·	6%
COc1cccc(/C=N/n2c(-c3n[nH]c4c3CCC4)n[nH]c2=S)c1O	-4%	-1%	4	?	4%	40µM*
C[C@H]1[C@@H](NS(=O)(=O)Cc2ccccc2)CC[C@@]23CCCN2C(=O)CCC[C@@H]13	·	·	·	·	·	9%
COc1ccc(OC)c(Nc2c3ccccc3nc3ccccc23)c1	5.2µM*	5.8µM*	-84*	6.5µM*	4.6µM*	?
CC(C)=CCC/C(C)=C/CNC(=O)C[C@H]1C[C@H](C(=O)N2CCCCC2)[C@@]2(CCc3ccccc3)c3[nH]c4cc(CCC(=O)N(C)C)ccc4c3CCN2C1=O	10µM*	-5%	-68*	8.2µM*	4%	-15%
